# Laboratory results taken from publication PMC5540273 (PLoS ONE, 2017).
# What was measured:
# Conditions in all cases: concentration: 1 μM, replicates: in singlicate; n = 1
# CSF1R = tested on: CSF1R
# CSK = tested on: CSK
# CSNK1A1L = tested on: CSNK1A1L
# CSNK1A1 = tested on: CSNK1A1
# CSNK1D = tested on: CSNK1D
# CSNK1E = tested on: CSNK1E
# CSNK1G1 = tested on: CSNK1G1
# CSNK1G2 = tested on: CSNK1G2
# CSNK1G3 = tested on: CSNK1G3
# CSNK2A1 = tested on: CSNK2A1
# 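Also: KINOMEscan kinase panel screen.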
SMILES,%Inh (CSF1R),%Inh (CSK),%Inh (CSNK1A1L),%Inh (CSNK1A1),%Inh (CSNK1D),%Inh (CSNK1E),%Inh (CSNK1G1),%Inh (CSNK1G2),%Inh (CSNK1G3),%Inh (CSNK2A1)
COC(=O)c1c(-c2ccccc2)c2cc(Br)ccc2c(=O)n1Cc1ccc(S(C)(=O)=O)cc1,16%,0%,9%,30%,9%,0%,7%,13%,0%,0%
Cc1cccc(-c2nc(Nc3ccc4c(cnn4C)c3)c3ccccc3n2)n1 [GW876731],29%,2%,0%,0%,50%,37%,18%,10%,0%,0%
Cc1nnc(-c2ccc3ncn(-c4ccc(S(C)=O)cc4)c3c2)o1 (centres unmarked),12%,0%,14%,0%,9%,8%,0%,18%,24%,22%
Nc1ncnc2c1ncn2-c1cccc2ccccc12 [SKF-97184],3%,0%,0%,0%,0%,11%,0%,0%,0%,0%
CN1C(=O)C(Nc2ccccc2)=C(c2ccccc2)C1=O [SB-300079],16%,0%,0%,0%,0%,0%,0%,0%,0%,0%
CCCC(=O)Nc1n[nH]c2ncc(-c3cccc4ccccc34)cc12 [SB-642057],26%,0%,2%,0%,37%,19%,4%,0%,1%,0%
CCS(=O)c1ccc(-c2coc3ccc(-c4nnc(C)o4)cc23)cc1 (centres unmarked),0%,19%,0%,1%,0%,0%,0%,0%,0%,21%
Cc1cccc(-c2cc(-c3c[nH]nc3-c3ccccn3)ccn2)c1 [GW679395],53%,0%,2%,0%,25%,10%,8%,0%,6%,0%
FC(F)(F)c1ccc(-c2ncn(CCCN3CCOCC3)c2-c2ccncc2)cc1 [SB-217780],25%,18%,33%,21%,0%,0%,0%,0%,12%,20%
CCC(=O)c1c(-c2ccccc2)c2cc(Cl)ccc2c(=O)n1Cc1cc(S(C)(=O)=O)n(CC(F)F)n1,10%,73%,0%,0%,0%,1%,0%,7%,0%,0%
CCC(=O)c1c(-c2ccccc2)c2cc(Cl)ccc2c(=O)n1Cc1ccc(C(=O)O)cc1,2%,0%,1%,0%,0%,0%,0%,0%,0%,0%
COc1cc2nccc(Nc3ccc(OCc4ccc(NC(C)=O)cc4)cc3)c2cc1OC.Cl [GW440135],73%,0%,15%,0%,0%,16%,0%,0%,15%,5%
COc1cc(Nc2nccc(N3CCC(NC(=O)C4COc5ccccc5O4)C3)n2)cc(OC)c1OC (centres unmarked) [GSK1379761],20%,0%,0%,0%,0%,0%,3%,0%,2%,0%
OCCCNc1nccc(-c2c(-c3cccc(C(F)(F)F)c3)nn3cc(C(F)(F)F)ccc23)n1 [GW630813],0%,0%,0%,0%,36%,54%,0%,0%,13%,0%
Cn1c(=O)c(F)c(Nc2ccc(I)cc2F)c2c(=O)n(OC[C@H](O)CO)cnc21,21%,20%,0%,36%,12%,25%,11%,20%,4%,0%
COc1ccc(-n2cnc3c(N)ncnc32)cc1 [SKF-97236],0%,4%,7%,33%,42%,34%,13%,11%,6%,12%
Nc1n[nH]c2nnc(-c3ccccc3)c(-c3ccccc3)c12 [GW554060],0%,0%,13%,0%,0%,7%,0%,0%,0%,11%
CCn1c(-c2nonc2N)nc2ccccc21 [SB-693162/GW549034],0%,5%,0%,6%,7%,0%,0%,0%,0%,21%
CC(C)(C)c1ccc(C(=O)Nc2cn3cc(-c4ccccc4)ccc3n2)cc1,0%,0%,0%,0%,0%,28%,0%,8%,20%,15%
O=C(NCc1cccs1)c1cc(C(=O)c2c(Cl)cccc2Cl)c[nH]1 [GW823670],13%,0%,0%,0%,0%,0%,0%,0%,0%,0%
CCn1c(-c2ccoc2)nc2cnccc21 [SB-733887],8%,0%,0%,0%,12%,3%,0%,0%,4%,0%

SMILES,%Inh (CSF1R),%Inh (CSK),%Inh (CSNK1A1L),%Inh (CSNK1A1),%Inh (CSNK1D),%Inh (CSNK1E),%Inh (CSNK1G1),%Inh (CSNK1G2),%Inh (CSNK1G3),%Inh (CSNK2A1)
Cc1c(Cn2c(C)nn3c(=O)cc(N4CCO[C@H](C)C4)nc23)cccc1C(F)(F)F [GSK2373690],51%,0%,2%,23%,25%,20%,67%,0%,21%,0%
Cc1nc(N(C)[C@H]2CN(C(=O)CC#N)CC[C@H]2C)c2cc[nH]c2n1,13%,0%,3%,0%,0%,0%,5%,0%,0%,0%
CCC(=O)c1c(-c2ccccc2)c2cc(Cl)ccc2c(=O)n1Cc1cc(S(C)(=O)=O)n(CC(N)=O)n1,0%,4%,0%,0%,0%,0%,0%,0%,0%,0%
Nc1n[nH]c2ncc(-c3ccccc3)cc12 [SB-517081],47%,0%,9%,0%,30%,15%,68%,0%,6%,0%
Cl.c1ccc(Cn2cnc3cc(Nc4ncnc5ccccc45)ccc32)cc1 [GW272142],4%,64%,11%,0%,16%,42%,1%,1%,27%,0%
COc1cc2ncn(-c3cc(OCCCc4ccccc4)c(C(N)=O)s3)c2cc1OC [GSK205189],0%,0%,5%,23%,1%,2%,1%,2%,21%,0%
COc1cc2ncn(-c3cc(OCc4ccncc4)c(C(N)=O)s3)c2cc1OC [GSK336313],15%,0%,2%,0%,8%,29%,0%,0%,30%,2%
CCc1ccc(-c2ccc3c(c2)-c2nn(C)cc2S(=O)(=O)N3C)cc1,0%,2%,0%,2%,0%,0%,0%,7%,0%,0%
Cc1ccc(-c2ccc3c(ccc4sc5c(c43)NC[C@@H](C)N=C5N(C)C)n2)cn1,0%,0%,0%,6%,0%,0%,0%,0%,1%,0%
C[C@@H]1CC[C@H](C(=O)NC2CCCCC2)CN1c1cc(-c2ccc3c(N)n[nH]c3c2)nc(N)n1 [GSK2291363],26%,0%,12%,0%,17%,24%,14%,3%,30%,21%
CCCNC(=O)Nc1ccc(Oc2ncnc3ccn(C)c23)cc1,29%,0%,7%,10%,9%,0%,2%,11%,0%,0%
COc1ccc(-c2cc3c(C)nc(N)nc3n([C@H]3CC[C@H](OCCO)CC3)c2=O)cn1,5%,13%,0%,24%,1%,4%,0%,0%,0%,0%
CCC(=O)c1c(-c2ccccc2)c2cc(Cl)ccc2c(=O)n1Cc1cc(C(=O)NC2CC2)n(C)n1,9%,0%,0%,11%,0%,0%,0%,0%,0%,0%
CCc1nc(-c2cccc(C)c2)c(-c2ccncc2)s1,0%,0%,12%,58%,68%,70%,0%,10%,12%,4%
COc1cc2ncn(-c3cc(OCc4ccc(S(C)(=O)=O)cc4)c(C(N)=O)s3)c2cc1OC [GW869979],0%,0%,0%,0%,0%,13%,0%,10%,3%,19%
Cc1cc(Nc2nc(-c3cccc(C)n3)nc3ccccc23)ccn1 [GW872411],0%,0%,0%,0%,35%,31%,3%,0%,0%,0%
COc1ccc(Nc2nccc(N3CCC(NS(=O)(=O)c4ccc(NC(C)=O)cc4)C3)n2)cc1 (centres unmarked) [GSK1379729],1%,0%,13%,32%,17%,25%,6%,18%,28%,15%
O=c1cc(N2CCOCC2)nc2n(Cc3ccc(F)c(Cl)c3)ccn12 [GSK2297099],26%,13%,6%,0%,9%,52%,12%,0%,34%,1%
Nc1nccc2scc(-c3ccc4c(c3)CCN4C(=O)Cc3ccccc3)c12 [GSK2576924],78%,0%,0%,0%,13%,6%,7%,0%,26%,5%
O=C1NC(=O)C(c2ccccc2)=C1Nc1cccc(O)c1 [SB-390534],10%,0%,8%,19%,0%,16%,0%,0%,8%,0%
